Laboratory results published in PubChem BioAssay AID434926 (Sanford-Burnham Center for Chemical Genomics, 2010).
The list shows a part of the results. A number with no mark means an inactive call. Active and inactive are the calls of the source.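 How the source made its calls: active means at least twofold enzyme activation in any of six single-dose repeats, which the averaged readout prints as negative percent; inactive means the rest.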

These compounds were tested against Intestinal-type alkaline phosphatase (Homo sapiens) (UniProt P09923) (assay: enhancement of intestinal alkaline phosphatase activity – biochemical, luminescence, single concentration, uHTS hits, confirmation (AID 434926)). Conditions: purified IAP, CDP-Star luminescence, 30 min; at 8.3 µM; stronger effect = lower value.
Sequence of Intestinal-type alkaline phosphatase (Homo sapiens) (P09923 whole entry, looked up): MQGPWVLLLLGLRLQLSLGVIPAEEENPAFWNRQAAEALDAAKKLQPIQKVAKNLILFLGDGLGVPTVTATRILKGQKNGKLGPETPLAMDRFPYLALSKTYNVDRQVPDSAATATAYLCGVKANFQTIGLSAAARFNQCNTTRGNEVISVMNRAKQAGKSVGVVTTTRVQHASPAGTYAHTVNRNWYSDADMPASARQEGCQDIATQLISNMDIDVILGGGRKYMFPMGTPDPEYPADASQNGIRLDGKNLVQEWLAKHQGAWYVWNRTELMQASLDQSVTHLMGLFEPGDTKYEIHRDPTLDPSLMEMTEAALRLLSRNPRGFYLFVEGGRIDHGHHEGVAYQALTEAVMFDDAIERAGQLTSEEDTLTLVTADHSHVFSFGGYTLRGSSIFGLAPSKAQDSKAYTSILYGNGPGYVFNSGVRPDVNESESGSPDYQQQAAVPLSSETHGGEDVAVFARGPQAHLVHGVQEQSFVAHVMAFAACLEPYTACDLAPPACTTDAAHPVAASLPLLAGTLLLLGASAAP

Structure (SMILES) | activation (%Activity, negative = activation)
CC(C)(C)OC(=O)NCCCCCNC(=O)c1[nH]cnc1C(=O)Nc1nccs1 | -6.96%
Cc1ccc2c(c1)nnc1nnc(SCC(=O)O)n12 | 33.9%
COc1ccc2c(c1OC)C(=O)N(c1ncn[nH]1)C2 | 12.6%
COc1cccc(/C=N\NC(=O)C2=NNC(=O)C2C)c1O (centres undefined) | 34.8%
CC(=O)c1ccc(NC(=O)C2CCCN2S(=O)(=O)c2cccs2)cc1 (centres undefined) | -85.1% (active)
C[C@H](NC(=O)c1[nH]cnc1C(=O)Nc1nccs1)c1ccccc1 | -3.71%
COc1cccc(CNS(=O)(=O)c2ccc3c(c2)N(C(C)=O)CCS3)c1 | -34.5%
COc1ccc(CN2CCC(n3nccc3NC(=O)CCCc3ccccc3)CC2)cc1C | -127% (active)
COc1cc(/C=C2/SC(=S)N(Cc3ccccc3)C2=O)cc(OC)c1O | 3.41%
O=c1c(/C=N/O)coc2ccc(Cl)cc12 | -11.6%
CC(=NCc1ccc2c(c1)OCO2)C1=C(O)c2ccccc2C1=O | -2.92%
N#C/C(=C\c1ccc(O)c(O)c1)C(=O)NCc1ccccc1 | -0.121%
CCN1/C(=C\c2ccc3ccccc3[n+]2CC)Sc2cc(C)ccc21 | 32.7%
COc1cc(NC(=O)COC(=O)c2cnc(C)cn2)c(C)cc1[N+](=O)[O-] | 6.98%
CN1/C(=c2/s/c(=C3/C(=O)N(c4ccccc4)NC3=Nc3ccccc3)n(C)c2=O)C(C)(C)c2ccccc21 | -2.61%
Cc1cc(C(=O)NC2CC(C)(C)Cc3c2cnn3-c2ccccc2)n[nH]1 (centres undefined) | 62.1%
COc1cccc(/C=N/NC(=O)c2[nH]nc3c2CCc2ccccc2-3)c1O | 13.9%
COc1ccc(C(=O)NNc2cc(C)nc(NNC(=O)c3ccc(OC)cc3)n2)cc1 | -9.79%
COc1c(O)cc2oc(-c3ccc(O)c(O)c3)cc(=O)c2c1O | -36.9%
OC(c1nc2ccc(F)cc2[nH]1)C(O)c1nc2ccc(F)cc2[nH]1 (centres undefined) | 24.7%
CCC(C(=O)Nc1ccc(C(C)C)cc1)c1ccccc1 (centres undefined) | -30.6%
Oc1cccc(/C=N/Nc2ccc(Cl)nn2)c1O | 1.16%
O=C(NNC(=S)Nc1ccccc1)c1cccc(S(=O)(=O)N2CCOCC2)c1 | -70.7%
NC(=O)COc1ccc(NC(=O)c2ccccc2-c2ccccc2)cc1 | 9.49%
